This passage reports composite z-score and z-score results from PubChem BioAssay.

Activity calls are given as the source filed them. Unless noted, how the calls were made is not given here.

A short description of assay [1]: compounds binding Alexa647 anti-His antibody – biochemical, small-molecule microarray, 635 nm fluorescence, artefact control for SMM control protein annotation, primary screen (AID 1128).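 Further: score merges feature fluorescence with signal-to-noise for each printed compound spot.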 The settings on record: higher = more signal.
The subject of assay [2] is Human papillomavirus type 1a E7 protein (residues 1-88). The assay is described as follows: HPV1a E7 small-molecule binders, primary screen, biochemical, small-molecule microarray, residues 1-88, 635 nm (AID 1129). The settings on record: small-molecule microarray binding, fluorescence 635 nm; higher = more signal.
The target in assay [3] is Focal adhesion kinase 1 (Homo sapiens) (UniProt Q05397). The assay is described as follows: PTK2 protein binding on printed compound slides – biochemical, small-molecule microarray, 635/667 nm fluorescence, BSA, DTT, primary screen (AID 1130).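 Further: composite of spot emission at 667 nm and signal to noise over triplicate slides.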 The settings on record: 635 nm fluorescence, higher = more signal.
In assay [4] the test system is Fibrinogen (Alexa647-labelled). The assay can be described thus: Alexa647-fibrinogen binding to printed small molecules – biochemical, small-molecule microarray, 635/667 nm fluorescence, artefact control for SMM control-protein annotation, profiling panel (AID 1131).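 Further: z-score merges 667 nm fluorescence with per-spot signal-to-noise over triplicate slides.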 The settings on record: fibrinogen-A647 binding fluorescence, higher = more signal.
Assay [5] addresses Follistatin (Homo sapiens) (UniProt P19883). The assay is described as follows: FST protein binding to printed compounds – biochemical, small-molecule microarray, 635/667 nm fluorescence, primary screen (AID 1132). The settings on record: 635 nm fluorescence, higher = more signal.
Assay [6] addresses Fibroblast growth factor 2 (Homo sapiens) (UniProt P09038). The assay can be described thus: basic fibroblast growth factor binding to printed compounds – biochemical, small-molecule microarray, 635/667 nm fluorescence, primary screen (AID 1133). The settings on record: FGF2, fluorescence 635/667, higher = more signal.
Assay [7] can be described thus: JC-1 mitochondrial potential readout, lung cancer cells – cell-based, A549, JC-1 fluorescence, basal, 24 h, 100 nL, profiling panel (AID 1138).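 Further: A549 lung adenocarcinoma cells under basal conditions with no added stimulus; test concentration not given here.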 The settings on record: higher = more signal.
For the next assay, the system named is Lefty1. The assay is described as follows: Lefty1 protein binding to printed compounds – biochemical, small-molecule microarray, 635/667 nm fluorescence, primary screen (AID 1139). The settings on record: fluorescence 635/667, higher = more signal.
Assay [8] has as its system wheat germ agglutinin (Triticum aestivum), Alexa647-labelled. The assay is described as follows: Alexa647-WGA lectin binding to printed small molecules – biochemical, small-molecule microarray, 635/667 nm fluorescence, artefact control for SMM control-protein annotation, profiling panel (AID 1140).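 Further: score merges 667 nm feature emission with signal to noise over triplicate slides.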 The settings on record: WGA-A647 binding, 635 nm fluorescence, higher = more signal.

The target in assay [9] is Luciferin 4-monooxygenase (Photinus pyralis) (UniProt P08659). The assay is described as follows: inhibition of purified Photinus pyralis luciferase – biochemical, luminescence, purified enzyme, 2006 set, primary screen (AID 1141).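 Further: cell-free assay with purified firefly luciferase at 100 ng per well in PBS; test concentration not given here.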 The settings on record: purified firefly luciferase, SteadyGlo luminescence, 30 min; higher = more signal, called active from +8 up or from −8 down.

The subject of assay [10] is Wnt5a (protein binding on small-molecule microarray). The assay is described as follows: small molecules binding Wnt5a protein – biophysical, small-molecule microarray, 635/667 nm fluorescence, primary screen (AID 1142).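 Further: fluorescence read at 667 nm with signal to noise per printed feature.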 The settings on record: 635 nm fluorescence, higher = more signal.
Assay [11] is described as follows: ATP-based viability of Huh7 replicon cells – cell-based, CellTiter-Glo luminescence, basal, 48 h, cytotoxicity control for HCV replication inhibitor project, primary screen (AID 1143).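 Further: Huh7 hepatoma cells carrying a hepatitis C replication reporter with no stimulus; test concentration not given here.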 The settings on record: higher = more signal, called active from +8 up or from −8 down. In general terms: A replicon is a self-replicating genome or part of one, used to study replication in cells.

The nature of assay [12]: Pseudomonas biofilm growth suppression – PAO1 strain, BacTiter-Glo luminescence, LB-PBS, primary screen (AID 1144). The settings on record: P. aeruginosa PAO1 biofilm, 12 h, higher = more signal.
Assay [13] can be described thus: basal CRE-LacZ reporter activity in PC12 – cell-based, unstimulated, primary screen (AID 1145). The settings on record: no forskolin, luminescence, 4.5 h, higher = more signal, called active from +8 up or from −8 down.
A short description of assay [14]: forskolin-driven CRE-LacZ activity in PC12 – cell-based, CRE-LacZ reporter, forskolin-stimulated, primary screen (AID 1146).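 Further: PC12 cells with 6xCRE LacZ reporter stimulated by forskolin 10 µM; beta-galactosidase reporter signal reflecting CREB driven transcription.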 The settings on record: luminescence, 4.5 h, higher = more signal, called active from +8 up or from −8 down.
The target of assay [15] is Streptavidin (Streptomyces avidinii) (UniProt P22629). The assay is described as follows: compounds binding control protein streptavidin – biophysical, small-molecule microarray, 635/667 nm fluorescence, artefact control for SMM compound annotation, primary screen (AID 1147).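 Further: signal reflects streptavidin binding to arrayed compounds as a control protein.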 The settings on record: higher = more signal.
A short description of assay [16]: probe aInhba binding on compound microarray – biochemical, small-molecule microarray, 635/667 nm fluorescence, primary screen (AID 1148).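 Further: score merges 667nm spot fluorescence with signal-to-noise for antibody binding to printed compounds.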 The settings on record: higher = more signal.
Assay [17] has as its target Torsin-1A (Homo sapiens) (UniProt O14656). The assay is described as follows: TOR1A wild-type binding on microarray – cell lysate, small-molecule microarray, lysate, 635/667 nm, primary screen (AID 1149). The settings on record: COS7 hTOR1A-WT lysate, 635 nm fluorescence, higher = more signal.
Assay [18] shares this target. The assay can be described thus: torsin A mutant lysate binding on microarrays – cell lysate, small-molecule microarray, COS7 lysate, 635/667 nm fluorescence, primary screen (AID 1150).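 Further: score pools 667 nm emission and signal to noise measuring lysate protein binding.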 The settings on record: COS7 hTOR1A mutant lysate, 635 nm fluorescence, higher = more signal.
Assay [19] concerns Sonic hedgehog protein (Shh). The assay is described as follows: Sonic hedgehog microarray binding compounds – biochemical, small-molecule microarray, 635/667 nm fluorescence, primary screen (AID 1151).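 Further: Shh protein binding to compounds spotted on small-molecule microarray slides; score combines spot fluorescence intensity with signal-to-noise across triplicate slides.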 The settings on record: 635 nm fluorescence, higher = more signal.

Sequence of Follistatin (Homo sapiens) (P19883 whole entry, looked up): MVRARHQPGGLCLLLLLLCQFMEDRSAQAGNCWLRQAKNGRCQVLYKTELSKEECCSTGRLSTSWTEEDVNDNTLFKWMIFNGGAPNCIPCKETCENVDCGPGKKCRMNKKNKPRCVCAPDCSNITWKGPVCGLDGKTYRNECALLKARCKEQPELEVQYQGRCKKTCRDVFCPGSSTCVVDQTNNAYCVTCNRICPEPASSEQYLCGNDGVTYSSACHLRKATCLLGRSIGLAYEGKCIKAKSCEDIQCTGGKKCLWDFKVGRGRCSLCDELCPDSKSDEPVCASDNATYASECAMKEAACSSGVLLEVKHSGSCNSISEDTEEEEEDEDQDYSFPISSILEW
Sequence of Fibroblast growth factor 2 (Homo sapiens) (P09038 whole entry, looked up): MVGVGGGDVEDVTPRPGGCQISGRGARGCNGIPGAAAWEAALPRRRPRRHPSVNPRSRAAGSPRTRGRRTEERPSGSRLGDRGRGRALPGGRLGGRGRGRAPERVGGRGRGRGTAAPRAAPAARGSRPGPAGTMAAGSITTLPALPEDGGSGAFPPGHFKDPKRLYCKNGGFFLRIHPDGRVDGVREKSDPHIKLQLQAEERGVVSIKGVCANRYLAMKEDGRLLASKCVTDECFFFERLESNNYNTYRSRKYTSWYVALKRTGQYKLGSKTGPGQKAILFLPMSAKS
Sequence of Luciferin 4-monooxygenase (Photinus pyralis) (P08659 whole entry, looked up): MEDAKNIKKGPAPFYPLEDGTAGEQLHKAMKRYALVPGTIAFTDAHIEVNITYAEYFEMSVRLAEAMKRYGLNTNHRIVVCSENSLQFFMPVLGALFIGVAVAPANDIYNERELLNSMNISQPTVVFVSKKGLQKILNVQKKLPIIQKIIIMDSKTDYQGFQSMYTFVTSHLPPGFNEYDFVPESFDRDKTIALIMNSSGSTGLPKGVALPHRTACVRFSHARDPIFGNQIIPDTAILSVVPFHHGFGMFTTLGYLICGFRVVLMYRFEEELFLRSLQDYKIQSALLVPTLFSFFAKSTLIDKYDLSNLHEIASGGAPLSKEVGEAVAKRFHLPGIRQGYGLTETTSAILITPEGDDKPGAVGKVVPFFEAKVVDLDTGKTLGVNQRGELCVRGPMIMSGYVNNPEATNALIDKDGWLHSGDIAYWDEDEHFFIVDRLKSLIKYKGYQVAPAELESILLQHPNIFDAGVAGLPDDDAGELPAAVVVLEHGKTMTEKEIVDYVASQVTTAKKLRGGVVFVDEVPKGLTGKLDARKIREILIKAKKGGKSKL
Sequence of Torsin-1A (Homo sapiens) (O14656 whole entry, looked up): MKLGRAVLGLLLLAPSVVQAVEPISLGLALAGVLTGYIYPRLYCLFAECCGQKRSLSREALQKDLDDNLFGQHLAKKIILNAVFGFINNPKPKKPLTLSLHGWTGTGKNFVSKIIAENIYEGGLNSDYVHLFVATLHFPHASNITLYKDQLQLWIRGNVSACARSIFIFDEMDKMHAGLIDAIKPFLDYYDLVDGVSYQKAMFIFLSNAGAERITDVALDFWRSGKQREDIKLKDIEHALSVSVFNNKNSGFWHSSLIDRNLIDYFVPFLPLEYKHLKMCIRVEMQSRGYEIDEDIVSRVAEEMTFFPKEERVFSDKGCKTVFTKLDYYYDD
Sequence of Streptavidin (Streptomyces avidinii) (P22629 whole entry, looked up): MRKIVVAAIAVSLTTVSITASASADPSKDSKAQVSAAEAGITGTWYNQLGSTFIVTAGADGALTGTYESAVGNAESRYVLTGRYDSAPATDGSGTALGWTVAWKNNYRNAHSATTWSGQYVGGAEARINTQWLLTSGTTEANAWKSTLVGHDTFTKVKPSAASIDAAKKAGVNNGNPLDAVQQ
Sequence of Focal adhesion kinase 1 (Homo sapiens) (Q05397 whole entry, looked up): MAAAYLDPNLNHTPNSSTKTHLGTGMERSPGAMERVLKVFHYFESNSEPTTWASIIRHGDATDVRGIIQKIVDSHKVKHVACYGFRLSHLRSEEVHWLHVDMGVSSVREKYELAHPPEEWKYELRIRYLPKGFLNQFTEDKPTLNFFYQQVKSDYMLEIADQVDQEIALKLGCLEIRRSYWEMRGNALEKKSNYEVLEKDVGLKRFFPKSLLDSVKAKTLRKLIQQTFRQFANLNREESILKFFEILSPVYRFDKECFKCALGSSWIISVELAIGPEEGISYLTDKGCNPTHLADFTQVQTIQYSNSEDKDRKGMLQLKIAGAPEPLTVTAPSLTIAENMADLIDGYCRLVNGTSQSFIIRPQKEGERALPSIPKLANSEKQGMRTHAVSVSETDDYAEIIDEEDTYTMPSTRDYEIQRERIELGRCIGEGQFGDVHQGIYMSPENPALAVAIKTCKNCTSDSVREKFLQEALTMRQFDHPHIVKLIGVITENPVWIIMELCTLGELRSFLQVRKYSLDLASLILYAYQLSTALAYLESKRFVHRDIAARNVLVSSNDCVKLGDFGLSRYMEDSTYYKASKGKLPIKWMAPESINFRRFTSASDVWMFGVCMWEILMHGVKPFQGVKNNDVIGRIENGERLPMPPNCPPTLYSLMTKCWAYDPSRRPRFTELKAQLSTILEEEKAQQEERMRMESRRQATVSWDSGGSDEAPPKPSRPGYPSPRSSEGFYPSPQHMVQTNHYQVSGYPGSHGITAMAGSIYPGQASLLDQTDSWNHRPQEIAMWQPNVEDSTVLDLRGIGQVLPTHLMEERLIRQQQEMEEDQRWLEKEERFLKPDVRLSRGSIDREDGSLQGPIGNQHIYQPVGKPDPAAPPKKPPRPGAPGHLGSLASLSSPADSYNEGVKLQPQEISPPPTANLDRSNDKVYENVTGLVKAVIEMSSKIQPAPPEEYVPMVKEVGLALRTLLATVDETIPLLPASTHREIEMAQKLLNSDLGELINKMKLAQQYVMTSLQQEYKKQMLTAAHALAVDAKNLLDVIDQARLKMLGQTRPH

For `CN1C(=O)C2C=CC(C(O)c3ccc(I)cc3)N(N3CCCCC3)C2C1=O` (stereo not given), the composite z-score is 1.09 in assay [1]; 1.21 in [2]; 0.578 in assay [3]; 0.924 in assay [4]; 1.24 in assay [5]; -0.148 in [6]. Besides, the composite z-score in the assay on Lefty1 worked out at 0.459; in [8], 1.2; in assay [10], 0.512; in assay [15], 1.42; in assay [16] it was 0.303; in the assay with Torsin-1A (Homo sapiens) [17] it was 0.702. Also, the composite z-score in the assay with Torsin-1A (Homo sapiens) [18] is 1.6; in assay [19], 0.624. Also, the z-score in [7] is 0.158; in assay [9], -1.05 (inactive); in assay [11], -0.394 (inactive); in assay [12], 0.175 (inactive); in assay [13], 0.246 (inactive); in assay [14], 0.818 (inactive).

Regarding `CCOc1cc(C(O)C2C=CC3C(=O)N(c4ccccc4)C(=O)C3N2Nc2ccccc2)ccc1O` (stereo not given), the composite z-score in [1] was 1.3; in assay [2], 1.19; in assay [3], 1.54; in assay [4], 0.896; in assay [5] it was 0.608; in assay [6], -0.106. For the same compound, the composite z-score in the assay on Lefty1 was -0.231; in assay [8] it was 0.471; in assay [10], -0.206; in assay [15], 0.0572; in assay [16], -0.128; in the assay with Torsin-1A (Homo sapiens) [17], -0.577. The composite z-score with Torsin-1A (Homo sapiens) [18] is 1.66; in assay [19] it was -0.14. The z-score is -0.0767 in assay [7]; -1.15 (inactive) in [9]; 0.318 (inactive) in assay [11]; -0.802 (inactive) in assay [12]; 2.15 (inactive) in assay [13]; 0.838 (inactive) in [14].

For `COc1ccc(C#Cc2ccc3c(c2)[C@]2(C(=O)N3)[C@H](c3ccccc3OCCO)N3[C@H](c4ccccc4)[C@H](c4ccccc4)OC(=O)[C@H]3[C@@H]2C(=O)O)cc1`, the composite z-score worked out at 1.61 in assay [1]; 1.22 in [2]; 0.191 in [3]; 0.951 in [4]; 0.694 in assay [5]; 0.314 in assay [6]. In addition, the composite z-score in the assay with Lefty1 was 1.15; in assay [8], 1.28; in assay [10], 0.535; in assay [15], 1.45; in [16], 0.909; in the assay with Torsin-1A (Homo sapiens) [17], 0.498. The composite z-score in the assay with Torsin-1A (Homo sapiens) [18] came to 0.659; in assay [19] it was 2.06. In addition, the z-score in [7] is -2.59; in [9] it was -3.9 (inactive); in assay [11], -4.91 (inactive); in [12], -1.66 (inactive); in assay [13], -1.16 (inactive); in [14], 4.03 (inactive).

For the compound `COc1ccc(C(O)C2C=CC3C(=O)N(c4ccccc4)C(=O)C3N2Nc2ccc(C(C)C)cc2)cc1OCc1ccccc1` (stereo not given), the composite z-score is 0.893 in assay [1]; 1.17 in assay [2]; -0.149 in assay [3]; 0.973 in assay [4]; 1.22 in assay [5]; 0.254 in [6]. For the same compound, the composite z-score is 0.094 in the assay on Lefty1; 1.22 in [8]; 0.409 in assay [10]; 1.89 in assay [15]; 0.341 in assay [16]; 0.385 with Torsin-1A (Homo sapiens) [17]. Further, the composite z-score in the assay with Torsin-1A (Homo sapiens) [18] came to 0.554; in assay [19], 0.55. The z-score in [7] was -0.182; in [9], -1.96 (inactive); in assay [11], -0.0843 (inactive); in assay [12], -2.09 (inactive); in assay [13], 1.4 (inactive); in assay [14], -0.465 (inactive).

Consider `CCOC(=O)C[C@H]1[C@H](OC(=O)c2ccc(C(=O)c3ccccc3)cc2)[C@@H](NC(=O)c2ccc(-c3ccccc3)cc2)c2cc(OCCCO)ccc2N1C(=O)c1ccccc1`, for which the composite z-score in assay [1] was 0.256; in assay [2], 0.87; in [3], 0.644; in assay [4] it was 0.803; in [5] it was 0.559; in assay [6], 0.59. For the same compound, the composite z-score was 0.712 in the assay with Lefty1; 0.131 in assay [8]; 0.0074 in assay [10]; 1.11 in assay [15]; -0.128 in assay [16]; 0.117 in the assay with Torsin-1A (Homo sapiens) [17]. In addition, the composite z-score with Torsin-1A (Homo sapiens) [18] stood at 0.311; in [19], 1.08. Besides, the z-score in [7] is -0.187; in assay [9], -0.265 (inactive); in assay [11], 0.294 (inactive); in assay [12] it was 0.0763 (inactive); in [13] it was 0.0035 (inactive); in [14], -0.254 (inactive).
